The campaign covered roughly 2,300 compounds. About 180 (7.8%) were called active.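 How the source made its calls: active means average inhibition of at least 30% in the single-concentration confirmation test; inactive means the rest.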 The list is a sample of the results.
What follows are compounds tested against DNA (cytosine-5)-methyltransferase 1 (Homo sapiens) (UniProt P26358) (assay: inhibition of human DNMT1, hit confirmation – biochemical, molecular beacon, fluorescence, single concentration (AID 602385)). Details: DNMT1 molecular beacon HinP1I cleavage, at 10 µM, active compounds read high.
Sequence of DNA (cytosine-5)-methyltransferase 1 (Homo sapiens) (P26358 504-1616 limits assumed): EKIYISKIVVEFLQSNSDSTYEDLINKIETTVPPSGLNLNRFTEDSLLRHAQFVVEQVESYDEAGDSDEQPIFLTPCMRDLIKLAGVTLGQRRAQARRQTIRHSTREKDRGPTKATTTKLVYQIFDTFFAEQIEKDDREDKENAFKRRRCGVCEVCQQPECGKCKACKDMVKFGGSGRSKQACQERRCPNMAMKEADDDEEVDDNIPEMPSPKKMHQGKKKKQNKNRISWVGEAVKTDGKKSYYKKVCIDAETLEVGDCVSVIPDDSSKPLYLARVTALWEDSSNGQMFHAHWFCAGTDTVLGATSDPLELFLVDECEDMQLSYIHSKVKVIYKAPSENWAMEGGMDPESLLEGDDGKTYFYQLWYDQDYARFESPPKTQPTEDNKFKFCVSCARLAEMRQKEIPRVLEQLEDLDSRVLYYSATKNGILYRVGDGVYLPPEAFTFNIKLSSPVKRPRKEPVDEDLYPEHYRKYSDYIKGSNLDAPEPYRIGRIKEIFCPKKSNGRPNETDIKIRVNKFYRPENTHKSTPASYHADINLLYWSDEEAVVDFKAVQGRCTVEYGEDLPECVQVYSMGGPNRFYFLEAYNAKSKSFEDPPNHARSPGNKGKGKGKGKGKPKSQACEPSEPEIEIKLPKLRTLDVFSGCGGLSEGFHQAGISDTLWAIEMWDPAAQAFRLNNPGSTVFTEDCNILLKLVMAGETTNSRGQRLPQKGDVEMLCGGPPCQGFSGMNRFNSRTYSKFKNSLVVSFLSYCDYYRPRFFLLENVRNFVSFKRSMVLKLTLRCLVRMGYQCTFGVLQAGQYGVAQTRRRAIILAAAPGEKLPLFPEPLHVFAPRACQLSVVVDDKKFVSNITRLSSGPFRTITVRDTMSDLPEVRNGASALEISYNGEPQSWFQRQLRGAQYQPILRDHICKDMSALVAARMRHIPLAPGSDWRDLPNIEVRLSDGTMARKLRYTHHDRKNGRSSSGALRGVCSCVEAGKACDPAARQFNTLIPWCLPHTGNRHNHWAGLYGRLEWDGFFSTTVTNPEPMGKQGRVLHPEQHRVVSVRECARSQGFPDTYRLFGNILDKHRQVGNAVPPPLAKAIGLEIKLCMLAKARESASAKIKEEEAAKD

Structure (SMILES)	inhibition
c1ccc2cc3[nH]c(CN4CCCCC4)nc3cc2c1	3.8% (inactive)
C=Cc1ccc(C(=O)N2CCCC(CCC(=O)N3CCN(c4ccccn4)CC3)C2)cc1 (centres undefined)	1.51% (inactive)
CN(CCOc1ccccc1)C(=O)c1cc(-c2ccco2)nc2ccccc12	3.76% (inactive)
COc1ccc(/C=C2\SC(=N)N(c3ccc(F)cc3)C2=O)cc1	-0.37% (inactive)
NC(CSC(c1ccccc1)(c1ccccc1)c1ccc(-c2ccccc2)cc1)C(=O)O (centres undefined)	30.5% (active)
CCOc1ccccc1/C=c1\sc2nc(-c3ccco3)nn2c1=O	5.32% (inactive)
COc1ccc(Cc2nnc(NC(=O)Cc3cccs3)s2)cc1	87.7% (active)
COc1ccc(OC)c(NC(=O)c2cc(-c3cc(F)ccc3OCC3CCCO3)n[nH]2)c1 (centres undefined)	3.2% (inactive)
O=C(Nc1cccc(F)c1)c1cc(-c2ccco2)nc2ccccc12	1.53% (inactive)
Cc1ccc2cc(C)c(N3CCC(C)CC3)nc2c1	1.43% (inactive)
N#Cc1ccccc1CN1C(=O)S/C(=C/c2cccn2-c2cccc(C(=O)O)c2)C1=O	12.5% (inactive)
CCOC(=O)N1CC=C2C(C#N)=C(N)C(C#N)(C#N)[C@H](c3cccs3)[C@H]2C1	9.81% (inactive)
Cc1ccc(N=C2NC(=O)/C(=C/C=C/c3ccco3)S2)cc1C	10.4% (inactive)
COc1ccc(NC(=O)CN(C)C(=O)c2cc(C3CC3)nn2-c2ccccc2)cc1	-1% (inactive)
O=C(COC(=O)c1ccc(F)cc1F)Nc1ncccn1	2.67% (inactive)
COc1ccc(Cl)cc1NC(=O)CCS(=O)(=O)c1ccc(Br)cc1	21.9% (inactive)
CCNC(=O)C1CCCN(C(=O)c2cc(F)ccc2C)CC1 (centres undefined)	2.4% (inactive)
CC(Oc1ccccc1)C(=O)Nc1oc(-c2ccco2)c(-c2ccco2)c1C#N (centres undefined)	1.51% (inactive)
NNc1cccc(C=Cc2ccccc2)cc1=O	1.25% (inactive)
Cc1onc(-c2ccccc2)c1C(=O)Nc1ccccc1C#N	1.14% (inactive)
COC(=O)CCCCC1=CCC2C(=O)C=C(O)C2C1 (centres undefined)	13.6% (inactive)
Oc1c(C(c2ccco2)N2CCC3(CC2)OCCO3)sc2ncnn12 (centres undefined)	1.28% (inactive)
O=C1CCCC(O)=C1C=NCCc1ccccc1	0.99% (inactive)
COc1ccc(C(=O)OCC(=O)Nc2cccc(C(C)=O)c2)cc1OC	5.6% (inactive)
Cc1cc2nc(-c3ccco3)c(Cc3cccc(F)c3)n2c(C)c1Br	7.28% (inactive)
COc1ccc(CC(=O)Nc2ccc(-c3nnc(-c4ccc(C)cc4)o3)cc2)cc1	-0.08% (inactive)

Structure (SMILES)	inhibition
Cc1cc(O)c(C(=O)/C=C/c2c(F)c(F)c(F)c(F)c2F)c(=O)o1	15.6% (inactive)
O=C(c1cccs1)N1CCC(c2nc3ccccc3s2)CC1	1.54% (inactive)
O/N=C1\CC2(Cc3nonc31)OCCO2	2.08% (inactive)
CCc1nn(-c2cc(Oc3cccc4ccccc34)nc(-c3ccccc3)n2)c(N)c1C#N	-0.43% (inactive)
O=C(Nc1nc(-c2ccco2)c(-c2ccco2)s1)c1ccco1	6.2% (inactive)
COc1cccc(C(=O)Nc2ccc(N3CCCC3)cc2)c1	20.5% (inactive)
O=C(COc1ccc([N+](=O)[O-])cc1)Nc1ccc(N2CCCC2)cc1	6.61% (inactive)
O=C(NNc1ccccn1)c1ccc(Cl)nc1	0.99% (inactive)
COc1ccc(Br)cc1/C=N/Nc1ccc(S(=O)(=O)Nc2ccccc2C(=O)O)cc1[N+](=O)[O-]	97.7% (active)
Cc1ccc(C(=O)NNC(=O)c2cc3cc4ccccc4nc3s2)cc1	3.71% (inactive)
COc1ccc(C(=O)/C=C/c2ccc(-c3ccccc3)cc2)cc1CSCC(=O)O	28.4% (inactive)
COc1ccc2[nH]c(=O)c(-c3noc(-c4ccc(F)cc4)n3)cc2c1	0.63% (inactive)
c1coc(-c2nc3nc4ccccc4n3nc2-c2ccco2)c1	0.83% (inactive)
C=CCn1c(=S)[nH]c2scc(-c3ccco3)c2c1=O	8.63% (inactive)
NC1=CC(=O)C(=O)c2cccnc21	58.8% (active)
C=CC1=C(C(=O)O)N2C(=O)[C@@H](NC(=O)/C(=N\OCC(=O)O)c3csc(N)n3)[C@H]2SC1	4.47% (inactive)
O=C(COc1ccc(/C=N/NC(=O)c2ccc(O)cc2)cc1)Nc1ccc([N+](=O)[O-])cc1	39.5% (active)
O=C(CCNC(=O)c1ccccc1)NN=Cc1ccc(Br)o1	2.65% (inactive)
Cc1nnc(N/N=C/c2cccs2)[nH]c1=O	2.68% (inactive)
CCOC(=O)/C(C#N)=C/c1ccc(OCC(=O)Nc2ccccc2)c(OC)c1	4.96% (inactive)
CCN(C(=O)CSc1nc(N)cc(=O)[nH]1)C1CCS(=O)(=O)C1 (centres undefined)	4.21% (inactive)
CC(=O)c1ccc(NC(=O)c2ccc3c(Cl)c4c(nc3c2)CCCC4)cc1	2.16% (inactive)
CC1(C)Cc2nc3sc4c(SCC(=O)NC(c5ccccc5)c5ccccc5)ncnc4c3cc2CO1	2.65% (inactive)
CSc1ccc(CNC(=O)c2ccc(NC(=O)C3=CSCCO3)cc2)cc1	5.27% (inactive)
c1ccc2cc3c(NCCN4CCOCC4)ccnc3cc2c1	23.4% (inactive)
CCN1C(=O)c2cccc3c(N)ccc1c23	2.42% (inactive)

Structure (SMILES)	inhibition
COc1cc(-c2nnc(NC(=O)CS(=O)(=O)c3ccc(Cl)cc3)o2)cc(OC)c1OC	7.33% (inactive)
Nc1cc2c(cc1Br)-c1ccc(F)cc1C2=O	-0.64% (inactive)
CC1(C(=O)NS(=O)(=O)c2ccccc2)CCN1C(=O)C/C=C/c1ccccc1 (centres undefined)	0.79% (inactive)
C=C(C)C(=O)Nc1cccc(C2=NOC3(C2)C[C@H](C(N)=O)N(C(=O)C(c2ccccc2)c2ccccc2)C3)c1 (some centres undefined)	20.2% (inactive)
CC(=O)Nc1ccccc1Sc1ccc2c3c(cccc13)C(=O)N(c1ccc(C)cc1)C2=O	1.49% (inactive)
COc1ccc(OCC(=O)NNC(=O)c2ccc(-c3ccccc3)cc2)cc1	1.62% (inactive)
O=c1[nH]c(/C=C/c2cccc(Br)c2)nc2ccccc12	3.81% (inactive)
CCCCNC(=O)CCn1c(=O)c2ccccc2n(Cc2cc(C)ccc2C)c1=O	2.63% (inactive)
O=C(CSc1nc2ccccc2c(=O)[nH]1)Nc1nc(-c2ccc(Br)cc2)cs1	41.9% (active)
CCc1ccc(NC(=O)CS(=O)CC(=O)NCCCc2ccccc2)cc1 (centres undefined)	2.37% (inactive)
Cc1ccc2[nH]c(=O)c(-c3nc4c(C)cccn4c3NCc3ccco3)cc2c1	-1.18% (inactive)
Cc1ccc(-c2cc(C(=O)NCc3cn(C)nc3C)c3cc(Br)ccc3n2)cc1	8.12% (inactive)
C=CCn1c(=NC(=O)c2ccc(S(=O)(=O)N3CCCC3)cc2)sc2cc(NC(C)=O)ccc21	1.72% (inactive)
COc1ccc2c(c1)c(=O)c(C(=O)c1ccc(Cl)cc1)cn2CC(=O)Nc1ccc(F)cc1	0.08% (inactive)
CCOc1ccc(CN2CCC(n3nccc3NC(=O)C3CC3)CC2)cc1CO	4.07% (inactive)
COc1ccc2sc(-c3ccc(S(C)(=O)=O)cc3)c(-c3ccc(C(N)=O)cc3)c2c1	2.28% (inactive)
Cc1ccc(Cc2cncc(O)c2)cc1S(=O)(=O)O	2.5% (inactive)
CC(C)(C)NC(=O)CSC(=Nc1ccccc1F)NC#N	5.5% (inactive)
CCN1CCN(Cc2nc3c(c(=O)n(C)c(=O)n3C)n2CC(=O)c2ccccc2)CC1	0.76% (inactive)
CN(Cc1nc2ccc(F)cc2[nH]1)Cc1nc(CC2CC2)no1	4.53% (inactive)
Cc1ccccc1-n1cc(CNC(=O)CC2C(=O)NCCN2C/C=C/c2ccccc2)cn1 (centres undefined)	0.15% (inactive)
CC(=O)Nc1ccc(SCC(=O)NC(=O)c2ccc(Cl)cc2)cc1	2.15% (inactive)
O=C(Nc1cccc(-c2nc3ccccc3[nH]2)c1)c1ccc(C(=O)Nc2cccc(-c3nc4ccccc4[nH]3)c2)cc1	7.67% (inactive)
Cc1ccccc1NC(=O)CN1C(=O)N/C(=C\c2cccn2-c2cccc(C(=O)O)c2)C1=O	34.7% (active)
O=C(Oc1ccc(-c2nc(-c3ccccn3)no2)cc1)c1ccccc1	29% (inactive)
CCOc1cc(NC(=O)c2ccco2)c(OCC)cc1NC(=O)COc1ccccc1	0.94% (inactive)

Structure (SMILES)	inhibition
C=CC[C@@H](CC(=O)N[C@H](CO)Cc1ccccc1)C(=O)N[C@@H](COC(=O)[C@@H](CC=C)Cc1ccc(F)cc1)Cc1c[nH]c2ccccc12	5.95% (inactive)
COc1ccc(-n2c(SCC(=O)Nc3sc4c(c3C#N)CCCC4)nnc2-c2ccc(O)cc2)cc1	18.9% (inactive)
O=C(CCN1C(=O)C2C3C=CC(C3)C2C1=O)Nc1ccccc1F (centres undefined)	1.42% (inactive)
CCOc1cc(CN2CCCC(CO)(Cc3ccc(F)cc3F)C2)ccc1OC (centres undefined)	1.12% (inactive)
COc1ccc(CC(=O)Nc2ccc(-c3nnc(-c4ccccc4)o3)cc2)cc1	3.13% (inactive)
CC(C)(C)N(Cc1ccccc1)C(=O)c1ccncc1	0.76% (inactive)
O=C(CN1CCCSc2ccccc21)N1CCN(S(=O)(=O)c2cccc(F)c2)CC1	2.39% (inactive)
O=C(Cn1nnc(-c2ccccc2)n1)N/N=C/c1ccc(-c2ccc(Cl)cc2)o1	2.46% (inactive)
CCOC(=O)C(NC(=O)CC(C)C)(Nc1sc2c(c1C(N)=O)CCCC2)C(F)(F)F (centres undefined)	38.7% (active)
O=C(CCS(=O)(=O)c1ccc(Br)cc1)NCCc1ccc(Cl)cc1	3.33% (inactive)
O=C(COC(=O)c1ccccc1O)NCc1ccco1	3.59% (inactive)
CCOC(=O)c1cccc(NC(=O)C2CCCN(S(=O)(=O)c3cnc[nH]3)C2)c1 (centres undefined)	1.94% (inactive)
Cc1ccc(-c2nnc(-c3ccc(NC(=O)c4cccs4)cc3)o2)cc1	3.86% (inactive)
COc1ccc(NC(=O)CCn2ccnc2)c(OC)c1	3.76% (inactive)
C/C(=N\Nc1ccc(S(N)(=O)=O)cc1[N+](=O)[O-])c1cccs1	1.78% (inactive)
CN(C)/C=C(/C(=O)c1ccc(Cl)cc1)S(=O)(=O)c1ccccc1	5.43% (inactive)
CCOC(=O)c1c(NC(=S)NC(=O)/C=C/c2cccs2)sc(C)c1C	0.76% (inactive)
O=C(c1ccc(CS(=O)(=O)c2ccccc2)o1)N1CCN(c2ccccc2)CC1	0.25% (inactive)
CS(=O)(=O)c1ccc2c(c1)SC1=NC(=O)/C(=C/c3ccco3)C(=N)N12	16.9% (inactive)
CC1CN(C(=O)c2ccccc2NS(=O)(=O)c2cccc([N+](=O)[O-])c2)CC(C)O1 (centres undefined)	1.75% (inactive)
Cc1ccc(CNC(=O)CSc2nnc3c(n2)[nH]c2ccc(F)cc23)cc1	1.24% (inactive)
CCC/C=C(\CCC)C(NC(=O)Cc1ccccc1)c1ccc(C(=O)OC)cc1 (centres undefined)	1.76% (inactive)
O=C(COC(=O)CCC(=O)c1cccs1)NCc1ccco1	3.72% (inactive)
Cc1ccc(/C=C/C(=O)Nc2ccc([N+](=O)[O-])c(NC(=O)/C=C/c3ccc(C)o3)c2)o1	40.8% (active)
CCCCCCc1cc2cc(-c3nnc(-c4ccccc4)o3)c(=O)oc2cc1O	1.72% (inactive)
O=C(COC(=O)/C=C/c1cn(-c2ccccc2)nc1-c1cccnc1)Nc1ccc(Cl)cc1Cl	1.69% (inactive)
